Screening data (PubChem BioAssay)
HT1080 IDH1KD tx: qHTS for induction of synthetic lethality in tumor cells producing 2HG: qHTS for the HT-1080-IDH1KD cell line | HT-1080 IDH1 knockdown viability, ATP luminescence, 48 h | Potency, µM (highest dose often 46.1 µM), for inactives: at the highest dose activity, negative = toxicity, hits mostly cytotoxic | AID 686971, 2013 | 360,000 compounds, 2% hits;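 further: 0% = DMSO wells and -100% = cell-free medium wells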
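HT-1080-IDH1KD cells (IDH1 knocked down), 750/well in RPMI with 5% FBS, treated with compound 48 h at 37 degrees C. Viability by CellTiter-Glo luminescence, normalised to DMSO and no-cell wells; concentration-response curves classed.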
DT40 TDP1 CPT: qHTS for Inhibitors of human tyrosyl-DNA phosphodiesterase 1 (TDP1): qHTS in cells in presence of CPT; chicken DT40 Tdp1-/-;hTDP1 cells + 20 nM CPT, ATP luminescence, 48 h; AID 686979, 2013; 420,000 compounds, 12% hits; Potency, µM (doses to about 46.2 µM), inactives show top-dose activity change, negative = growth inhibition, hits mostly inhibitors; further: nearly all actives have a fitted effect of over 55% in size
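Cell growth measured by CellTiter-Glo luminescence after a minimum 48 h, 37 C compound exposure with 20 nM CPT in Tdp1-knockout DT40 cells stably expressing hTDP1, seeded 400/well; qHTS titration format.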
TDP1 cell noCPT: qHTS for Inhibitors of human tyrosyl-DNA phosphodiesterase 1 (TDP1): qHTS in cells in absence of CPT | DT40 Tdp1-/- hTDP1 cells, no CPT, ATP luminescence, 48 h | Potency, µM (highest dose often 46.2 µM), without a hit: top-dose activity change, negative = growth inhibition, actives largely listed as inhibitors | 420,000 compounds, 15% hits | AID 686978, 2013; further: nearly all actives have a fitted effect of over 55% in size
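Seeded 400 DT40-hTDP1 cells/well (vehicle DMSO, no 20 nM CPT); pinned compounds; ≥48 hr at 37 °C; CellTiter-Glo luminescence as viability measure.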
KB-3-1 tox: qHTS assay for MDR1-selective chemotherapeutics: Primary screen using the parental adenocarcinoma cell KB-3-1; KB-3-1 viability, CellTiter-Glo ATP luminescence, 72 h; Potency, µM (highest dose often 46.1 µM), actives largely listed as cytotoxic; 400,000 compounds, 1.4% hits; AID 1347075, 2019; further: nearly all actives have a fitted effect of over 60% in size
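Here the drug-naive KB-3-1 line serves as comparator for MDR sub-line selectivity; cells received compound titrations, 72 h at 37 °C, then CellTiter-Glo readout.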
KB-V1 cytotox: qHTS assay for MDR1-selective chemotherapeutics: Primary screen using the drug-selected MDR subline cells KB-V1. Potency, µM (highest dose often 46.1 µM), usual class: cytotoxic. AID 1347076, 2019. KB-V1 MDR cells viability, CellTiter-Glo, 72 h. 400,000 compounds, 3.4% hits; further: nearly all actives have a fitted effect of over 60% in size
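Luminescent ATP read-out (CellTiter-Glo, 10 min) measures survival of drug-selected KB-V1 MDR cells after 72 h, 37 degrees C compound exposure. Medium: phenol-red-free DMEM, 10% FBS. Values from fitted concentration-response curves.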
HT1080-NT tox: qHTS for induction of synthetic lethality in tumor cells producing 2HG: qHTS for the HT-1080-NT fibrosarcoma cell line. HT-1080-NT fibrosarcoma viability, CellTiter-Glo ATP luminescence, 48 h. 360,000 compounds, 1.6% hits. Potency, µM (highest dose often 46.1 µM), for the others: at the highest dose activity, negative = less viability, usual class: cytotoxic;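 further: NT is the 2HG producing partner of a matched IDH1 knockdown line; 0% = DMSO-treated cells and -100% = media-only wells without cells; nearly all actives have a fitted effect of over 55% in size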
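Toxicity toward the 2HG-producing NT line was scored as %Activity, normalised to DMSO and no-cell wells, from CellTiter-Glo luminescence after 48 hours' treatment.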
Active calls of the source: *; i = inactive; ? = inconclusive; · = no result shown; [ ] = remark or other dose. Compounds with a hit are over-represented: about 19% of the library has one in this group of screens. The call rests on the fitted dose curve; in most records, active means well fitted curve in the direction sought with a large enough effect; inconclusive means small, poorly fitted or top-dose-only effect, or another doubt; inactive means no such curve, though single readings can be large; an effect the other way counts as inactive or inconclusive. Unless noted, on the % scale 0 is the no-effect control and ±100 the full control effect; potency means the concentration at half of the fitted maximal effect.

SMILES	HT1080 IDH1KD tx	DT40 TDP1 CPT	TDP1 cell noCPT	KB-3-1 tox	KB-V1 cytotox	HT1080-NT tox
COc1ccc(-c2sc3ccccc3c2/C=C/c2ccncc2)cc1	?	?	16.4µM*	?	i	?
CCOC(=O)c1cnc(SC)nc1NCCOC	7.8%	13.0%	-0.3%	?	i	7.4%
CCCn1nnnc1SCC(=O)N1CCCCC1	23.1%	13.8%	9.3%	i	i	22.7%
Cc1ccc(OCCSc2nc3ccccc3n2CC(=O)N2CCCCC2)cc1C	·	?	?	i	i	·
COc1cc2c(cc1OC)C1(Nc3c-2c(Cc2ccccc2)nn3-c2ccccc2)C(=O)Nc2ccccc21 (configuration not stated)	?	?	23.1µM*	?	i	?
O=C(O)c1ncn(Cc2ccc(Br)cc2)c1C(=O)O	9.9%	-0.3%	2.5%	i	i	23.6%
FC(F)(F)c1cccc(-c2cc3nc(NC4CCCCC4)ccn3n2)c1	?	20.6µM*	?	?	i	?
Cc1ccc(S(=O)(=O)NCC(=O)N/N=C/c2ccc(Cl)cc2Cl)cc1	3.7%	5.5%	-3.5%	i	i	15.6%
COc1cc(/C=C2\CCC(C3CCCC3)C2=O)cc(OC)c1OC (configuration not stated)	-0.5%	?	16.4µM*	i	i	6.9%
NC(=O)c1ccsc1NC(=O)COC(=O)Cc1ccccc1[N+](=O)[O-]	-14.1%	23.1µM*	20.6µM*	i	i	-4.5%
COc1ccccc1CNCC(=O)Nc1ccc(N(C)C)cc1	5.9%	?	?	i	i	3.0%
CSc1nnc(-c2ccccc2)c(-c2ccccc2)n1	4.8%	-20.4%	-9.7%	i	?	8.8%
CCCCC(CC)CNC(=O)C1CCC(CNS(=O)(=O)c2cccc3nsnc23)CC1 (configuration not stated)	·	?	20.6µM*	?	?	·
CCn1cc(C(=O)O)c(=O)c2cc(F)c(N3CCN(S(=O)(=O)c4ccc(NC(C)=O)cc4)CC3)cc21	6.3%	-27.4%	?	?	i	-0.6%
COc1cc(C(=O)Nc2ccc(NC(=O)c3ccc(C(C)(C)C)cc3)cc2)cc(OC)c1OC	·	2.91µM*	3.26µM*	·	·	·
CCOCCCNC(=O)c1ccc(-n2c(-c3ccccc3)cc3c2CCCCC3)cc1	·	-17.5%	?	·	·	·
CCC(=O)n1nc(-c2ccc(Cl)cc2)nc1NCc1ccccc1	?	14.6µM*	16.4µM*	i	i	-27.9%
O=C(NC1CCCCC1)c1ccc(CSc2nc3cccnc3n2Cc2ccc(F)cc2)cc1	·	?	13µM*	i	i	·
O=C(C[C@@H]1C/C=C\C[C@@H](NC(=O)OCC2c3ccccc3-c3ccccc32)C(=O)OCCNC1=O)N[C@@H](CO)Cc1ccccc1	3.5%	9.2µM*	8.2µM*	i	i	-1.0%
CN1CCN(c2ncncc2-c2ccccc2Cl)CC1	·	7.8%	-0.5%	·	·	·
CCCCSc1nnc2n(CCc3ccccc3)c(=O)c3c4c(sc3n12)COC(C)(C)C4	-3.6%	23.1µM*	23.1µM*	i	i	1.4%
Clc1cccc(/C=N/Nc2nnc(Cl)c3ccccc23)c1	-10.7%	?	-23.6%	i	i	?
CN(C)C(=O)c1c(NC(=O)c2ccco2)sc2c1CCCCC2	5.6%	?	-4.8%	i	i	1.9%
COc1ccc(NC2c3ncccc3C(=O)N2Cc2ccccc2)c(OC)c1 (configuration not stated)	-2.0%	-22.0%	-24.0%	i	i	4.5%
CCOCCCNS(=O)(=O)c1ccc(NC(=O)N2c3ccccc3Sc3ccccc32)cc1	?	23.1µM*	?	?	?	?
SMILES	HT1080 IDH1KD tx	DT40 TDP1 CPT	TDP1 cell noCPT	KB-3-1 tox	KB-V1 cytotox	HT1080-NT tox
CC(C)C(NC(=O)c1c(F)cccc1F)C(=O)N1CCN(c2ccccc2F)CC1 (configuration not stated)	7.7%	-17.7%	-20.7%	i	i	21.9%
COc1ccc(NS(=O)(=O)c2cccc(C(=O)N3CCN(S(=O)(=O)c4ccccc4)CC3)c2)cc1	-1.2%	?	?	i	i	-6.0%
O=S(=O)(c1ccc(C(F)(F)F)cc1)N1CCN(CCc2ccccc2)CC1	0.6%	-11.1%	-28.6%	i	i	1.8%
CSc1nccc(-c2cc(Cl)c3c(c2)CC(CNC(=O)c2ccc(C)nc2)O3)n1 (configuration not stated)	·	-6.2%	-3.9%	·	·	·
CCSc1nnc(NC(=O)[C@@H](NC(=O)c2ccc(C(C)(C)C)cc2)C(C)C)s1	-21.2%	25.9µM*	20.6µM*	i	i	-21.5%
CC(=O)N(c1ccccc1)c1ccccc1[N+](=O)[O-]	0.4%	?	25.9µM*	i	i	8.0%
O=S(=O)(NCC(c1ccc2c(c1)OCO2)N1CCOCC1)c1ccc(Br)cc1 (configuration not stated)	-9.0%	16.4µM*	20.6µM*	i	i	-18.5%
CCCOc1ccc(C(=O)Nc2ccc3nn(-c4ccc(OC)c(Cl)c4)nc3c2)cc1	·	-21.8%	?	i	i	·
COc1cccc(NC(=O)CSCc2nc3sc(C)c(C)c3c(=O)[nH]2)c1	-2.1%	-12.3%	-5.9%	i	i	2.7%
Cc1ccc(-c2noc(CN(C)C(=O)Nc3ccc(F)cc3)n2)cc1	-8.7%	10.2%	-21.4%	i	?	-0.8%
COC(=O)c1ccccc1NC(=O)c1ccc(-c2ccc(Br)cc2)o1	-1.1%[9.24 µM]	-10.7%	1.64µM*	i	i	17.5%
O=C(C1COc2ccccc2O1)N1CCN(c2ccc([N+](=O)[O-])cc2)CC1 (configuration not stated)	-13.1%	?	20.6µM*	?	i	-0.6%
Cc1cc(C)cc(NC(=O)CCCc2nc(-c3ccco3)no2)c1	·	30.8%	-4.4%	i	i	·
